{
  "source": "paper PMC5540273",
  "about": "(PLoS ONE, 2017);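 also: KINOMEscan kinase panel screen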",
  "data": [
    {"test_system": "EPHB1", "settings": "concentration: 1 μM,replicates: in singlicate; n = 1", "units": {"%Inh": "%"}, "values": [
      {"smiles": "CS(=O)(=O)c1cccc(CNc2nc(Nc3ccc4c(c3)[C@@H]3C[C@@H]4CNC3=O)ncc2C(F)(F)F)c1", "%Inh": 40},
      {"smiles": "CSc1nccc(-c2c(-c3ccc(F)cc3)ncn2CCCN2CCOCC2)n1.Cl", "note": "[SB-217146]", "%Inh": 11},
      {"smiles": "O=C1NCCc2[nH]c(-c3ccncc3)cc21", "%Inh": 0},
      {"smiles": "FC(F)(F)c1cc(Br)cc(Nc2nccc(-c3cnn4ncccc34)n2)c1", "note": "[GW810578]", "%Inh": 0},
      {"smiles": "CN(c1ccc2c(c1)nc(NCc1ccc(F)cc1)n2C)c1ccnc(Nc2ccc(CS(C)(=O)=O)cc2)n1.Cl", "note": "[GW813244]", "%Inh": 9},
      {"smiles": "Cc1ccc(CC(=O)N2CCc3cc(-c4cn(C)c5ncnc(N)c45)ccc32)cc1", "note": "[GSK2634758]", "%Inh": 7},
      {"smiles": "O=C(NCC1CC1)c1ccc(-c2cc(C(=O)NC3CC3)ccc2F)cc1", "note": "[GW810445]", "%Inh": 4},
      {"smiles": "CCn1c(-c2nonc2N)nc2cncc(Br)c21", "note": "[SB-738004]", "%Inh": 0},
      {"smiles": "CN1CCN(CCCNc2nccc(-c3c(-c4ccc(F)cc4)nn4cc(C(N)=O)ccc34)n2)CC1", "note": "[GW622475]", "%Inh": 35},
      {"smiles": "O=C(NOCC1CC1)c1cc(Br)c(F)c(F)c1Nc1ccc(I)cc1Cl", "%Inh": 5},
      {"smiles": "Cc1n[nH]c2cc(Nc3ccnc(Nc4cccc(CN5CCOCC5)c4)n3)ccc12", "note": "[GW682569]", "%Inh": 19},
      {"smiles": "C[C@@H]1CCN(C(=O)N2CCCC2)C[C@@H]1N(C)c1ncnc2[nH]ccc12", "%Inh": 0},
      {"smiles": "CS(=O)c1ccc(-c2coc3ccc(-c4n[nH]c(=O)o4)cc23)cc1", "note": "(centres unmarked)", "%Inh": 0},
      {"smiles": "CC(C(=O)NC1CCN(c2ccnc(Nc3ccc(F)cc3)n2)C1)c1ccc(Cl)cc1", "note": "(centres unmarked) [GSK1379713]", "%Inh": 10},
      {"smiles": "COC(=O)Nc1nc2cc(Oc3ccc(NC(=O)Nc4cc(C(F)(F)F)ccc4Cl)cc3)ccc2[nH]1.Cl", "note": "[GW697465]", "%Inh": 62},
      {"smiles": "Cn1ccc2ncnc(Oc3ccc(NC(=O)Nc4cccc(C(F)(F)F)c4)c(F)c3)c21", "%Inh": 80},
      {"smiles": "O=c1[nH]cc(-c2ccc(O)cc2)c2sc(-c3ccncc3)cc12", "note": "[GSK1033723]", "%Inh": 0},
      {"smiles": "Cc1ccc2c(-c3ccnc(Nc4ccc(C(F)(F)F)cc4)n3)cnn2n1", "note": "[GW819776]", "%Inh": 14},
      {"smiles": "CN1CCN(CCNc2nc3cc(Oc4ccc(NC(=O)Nc5cc(C(F)(F)F)ccc5F)cc4)ccc3[nH]2)CC1.Cl.Cl", "note": "[GW768504]", "%Inh": 17},
      {"smiles": "Cc1ccc(C(=O)Nc2ccc(Oc3ccc4nc(NC(=O)C5CC5)cn4c3)c(F)c2)c(=O)n1-c1ccccc1", "%Inh": 83},
      {"smiles": "Nc1nccc(-c2ccc3c(N)n[nH]c3c2)n1", "note": "[GSK1034945]", "%Inh": 30},
      {"smiles": "COc1cccc(CNC(=O)NC2CCN(c3ccnc(Nc4cc(OC)c(OC)c(OC)c4)n3)C2)c1", "note": "(centres unmarked) [GSK1379765]", "%Inh": 13},
      {"smiles": "Cn1ccc2ncnc(Oc3ccc(NC(=O)Nc4cccc(C(F)(F)F)c4)c(Cl)c3)c21", "%Inh": 70},
      {"smiles": "CCNCC(Cc1ccccc1)NC(=O)c1cc(Br)c(-c2ccnc3[nH]ccc23)s1.Cl.Cl", "note": "(centres unmarked) [GSK1383280]", "%Inh": 7},
      {"smiles": "Cc1cccc(-c2nc(Nc3ccncc3)c3sccc3n2)n1", "note": "[GW869641]", "%Inh": 15},
      {"smiles": "Cn1ccc2ncnc(Oc3ccc(NC(=O)Nc4cc(C(C)(C)C)on4)c(Cl)c3)c21", "%Inh": 65},
      {"smiles": "COc1cc2ncn(-c3cc(OCC4CCCCC4)c(C(N)=O)s3)c2cc1OC", "note": "[GSK204559]", "%Inh": 10},
      {"smiles": "CCn1c(-c2nonc2N)nc2cncc(CNC3CCNCC3)c21.Cl", "note": "[SB-747651]", "%Inh": 12},
      {"smiles": "O=C(Nc1cccc(C(F)(F)F)c1)c1cccc(Oc2ccc3nccn3n2)c1", "%Inh": 20},
      {"smiles": "COC(=O)c1cccc(NC(=O)NC2CCN(c3ccnc(Nc4cc(OC)c(OC)c(OC)c4)n3)C2)c1", "note": "(centres unmarked) [GSK1379767]", "%Inh": 10},
      {"smiles": "Cn1cc(-c2cccc3c(N)c(C(N)=O)nnc23)cn1", "%Inh": 4},
      {"smiles": "CCN1CCN(CCCC(=O)Nc2n[nH]c3nc(-c4ccc(O)cc4)c(Br)cc23)CC1", "note": "[SB-731579]", "%Inh": 0},
      {"smiles": "COc1cccc(OC)c1C(=O)Nc1cccc(-c2nn3ccccc3c2-c2ccnc(Nc3cccc(F)c3)n2)c1", "note": "[GSK361065]", "%Inh": 100},
      {"smiles": "Cl.Cl.NC[C@H](CC1CCCCC1)NC(=O)c1ccc(-c2ccnc3[nH]ccc23)s1", "note": "[GSK1581428]", "%Inh": 6},
      {"smiles": "COc1cc2c(Nc3ccc(NC(=O)c4ccccc4)cc3)ncnc2cc1OCCCN1CCOCC1", "note": "[GSK301329]", "%Inh": 20},
      {"smiles": "CC(=O)Nc1ccc(-c2cc3ncnc(SCC(=O)O)c3s2)cc1", "%Inh": 0},
      {"smiles": "C[C@@H]1CNc2c(sc3ccc4nc(-c5ccc(O)cc5)ccc4c23)C(=O)N1", "%Inh": 5}
    ]},
    {"test_system": "EPHB2", "settings": "concentration: 1 μM,replicates: in singlicate; n = 1", "units": {"%Inh": "%"}, "values": [
      {"smiles": "CS(=O)(=O)c1cccc(CNc2nc(Nc3ccc4c(c3)[C@@H]3C[C@@H]4CNC3=O)ncc2C(F)(F)F)c1", "%Inh": 19},
      {"smiles": "CSc1nccc(-c2c(-c3ccc(F)cc3)ncn2CCCN2CCOCC2)n1.Cl", "note": "[SB-217146]", "%Inh": 0},
      {"smiles": "O=C1NCCc2[nH]c(-c3ccncc3)cc21", "%Inh": 12},
      {"smiles": "FC(F)(F)c1cc(Br)cc(Nc2nccc(-c3cnn4ncccc34)n2)c1", "note": "[GW810578]", "%Inh": 9},
      {"smiles": "CN(c1ccc2c(c1)nc(NCc1ccc(F)cc1)n2C)c1ccnc(Nc2ccc(CS(C)(=O)=O)cc2)n1.Cl", "note": "[GW813244]", "%Inh": 23},
      {"smiles": "Cc1ccc(CC(=O)N2CCc3cc(-c4cn(C)c5ncnc(N)c45)ccc32)cc1", "note": "[GSK2634758]", "%Inh": 0},
      {"smiles": "O=C(NCC1CC1)c1ccc(-c2cc(C(=O)NC3CC3)ccc2F)cc1", "note": "[GW810445]", "%Inh": 0},
      {"smiles": "CCn1c(-c2nonc2N)nc2cncc(Br)c21", "note": "[SB-738004]", "%Inh": 12},
      {"smiles": "CN1CCN(CCCNc2nccc(-c3c(-c4ccc(F)cc4)nn4cc(C(N)=O)ccc34)n2)CC1", "note": "[GW622475]", "%Inh": 26},
      {"smiles": "O=C(NOCC1CC1)c1cc(Br)c(F)c(F)c1Nc1ccc(I)cc1Cl", "%Inh": 5},
      {"smiles": "Cc1n[nH]c2cc(Nc3ccnc(Nc4cccc(CN5CCOCC5)c4)n3)ccc12", "note": "[GW682569]", "%Inh": 13},
      {"smiles": "C[C@@H]1CCN(C(=O)N2CCCC2)C[C@@H]1N(C)c1ncnc2[nH]ccc12", "%Inh": 5},
      {"smiles": "CS(=O)c1ccc(-c2coc3ccc(-c4n[nH]c(=O)o4)cc23)cc1", "note": "(centres unmarked)", "%Inh": 12},
      {"smiles": "CC(C(=O)NC1CCN(c2ccnc(Nc3ccc(F)cc3)n2)C1)c1ccc(Cl)cc1", "note": "(centres unmarked) [GSK1379713]", "%Inh": 0},
      {"smiles": "COC(=O)Nc1nc2cc(Oc3ccc(NC(=O)Nc4cc(C(F)(F)F)ccc4Cl)cc3)ccc2[nH]1.Cl", "note": "[GW697465]", "%Inh": 60},
      {"smiles": "Cn1ccc2ncnc(Oc3ccc(NC(=O)Nc4cccc(C(F)(F)F)c4)c(F)c3)c21", "%Inh": 90.6},
      {"smiles": "O=c1[nH]cc(-c2ccc(O)cc2)c2sc(-c3ccncc3)cc12", "note": "[GSK1033723]", "%Inh": 26},
      {"smiles": "Cc1ccc2c(-c3ccnc(Nc4ccc(C(F)(F)F)cc4)n3)cnn2n1", "note": "[GW819776]", "%Inh": 0},
      {"smiles": "CN1CCN(CCNc2nc3cc(Oc4ccc(NC(=O)Nc5cc(C(F)(F)F)ccc5F)cc4)ccc3[nH]2)CC1.Cl.Cl", "note": "[GW768504]", "%Inh": 34},
      {"smiles": "Cc1ccc(C(=O)Nc2ccc(Oc3ccc4nc(NC(=O)C5CC5)cn4c3)c(F)c2)c(=O)n1-c1ccccc1", "%Inh": 94.8},
      {"smiles": "Nc1nccc(-c2ccc3c(N)n[nH]c3c2)n1", "note": "[GSK1034945]", "%Inh": 19},
      {"smiles": "COc1cccc(CNC(=O)NC2CCN(c3ccnc(Nc4cc(OC)c(OC)c(OC)c4)n3)C2)c1", "note": "(centres unmarked) [GSK1379765]", "%Inh": 0},
      {"smiles": "Cn1ccc2ncnc(Oc3ccc(NC(=O)Nc4cccc(C(F)(F)F)c4)c(Cl)c3)c21", "%Inh": 92.9},
      {"smiles": "CCNCC(Cc1ccccc1)NC(=O)c1cc(Br)c(-c2ccnc3[nH]ccc23)s1.Cl.Cl", "note": "(centres unmarked) [GSK1383280]", "%Inh": 0},
      {"smiles": "Cc1cccc(-c2nc(Nc3ccncc3)c3sccc3n2)n1", "note": "[GW869641]", "%Inh": 6},
      {"smiles": "Cn1ccc2ncnc(Oc3ccc(NC(=O)Nc4cc(C(C)(C)C)on4)c(Cl)c3)c21", "%Inh": 78},
      {"smiles": "COc1cc2ncn(-c3cc(OCC4CCCCC4)c(C(N)=O)s3)c2cc1OC", "note": "[GSK204559]", "%Inh": 0},
      {"smiles": "CCn1c(-c2nonc2N)nc2cncc(CNC3CCNCC3)c21.Cl", "note": "[SB-747651]", "%Inh": 0},
      {"smiles": "O=C(Nc1cccc(C(F)(F)F)c1)c1cccc(Oc2ccc3nccn3n2)c1", "%Inh": 9},
      {"smiles": "COC(=O)c1cccc(NC(=O)NC2CCN(c3ccnc(Nc4cc(OC)c(OC)c(OC)c4)n3)C2)c1", "note": "(centres unmarked) [GSK1379767]", "%Inh": 0},
      {"smiles": "Cn1cc(-c2cccc3c(N)c(C(N)=O)nnc23)cn1", "%Inh": 12},
      {"smiles": "CCN1CCN(CCCC(=O)Nc2n[nH]c3nc(-c4ccc(O)cc4)c(Br)cc23)CC1", "note": "[SB-731579]", "%Inh": 6},
      {"smiles": "COc1cccc(OC)c1C(=O)Nc1cccc(-c2nn3ccccc3c2-c2ccnc(Nc3cccc(F)c3)n2)c1", "note": "[GSK361065]", "%Inh": 0},
      {"smiles": "Cl.Cl.NC[C@H](CC1CCCCC1)NC(=O)c1ccc(-c2ccnc3[nH]ccc23)s1", "note": "[GSK1581428]", "%Inh": 0},
      {"smiles": "COc1cc2c(Nc3ccc(NC(=O)c4ccccc4)cc3)ncnc2cc1OCCCN1CCOCC1", "note": "[GSK301329]", "%Inh": 0},
      {"smiles": "CC(=O)Nc1ccc(-c2cc3ncnc(SCC(=O)O)c3s2)cc1", "%Inh": 10},
      {"smiles": "C[C@@H]1CNc2c(sc3ccc4nc(-c5ccc(O)cc5)ccc4c23)C(=O)N1", "%Inh": 12}
    ]}
  ]
}
